# Measurements: the supplement of paper PMC6555819
# Legend:
# Assay in all cases: PBM binding z-score (relative to random genomic background probes); higher = stronger binding; sequences stand for … in GC…GCGATTGACAGCGTAGAATGAAGG
# [1] = test system: FXR:RXRa (NR concentration 270 nM, RXRa partner concentration 90 nM)
# Outline: (§1)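 On custom Agilent 4×180K arrays, double-stranded probes with 34-nt variable regions carried direct-repeat seeds, single-nucleotide variants, half-site ablations or random human genomic background. Ligand-free nuclear receptor dimers were applied for 1 h, and binding was read with antibodies against each partner (one per run). Binding z-scores come from regression-normalized fluorescence, with the random background probes as reference.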
# [2] = test system: LXRa:RXRa (NR concentration 270 nM, RXRa partner concentration 90 nM)
# Outline: as §1
# [3] = test system: LXRa homodimer (NR concentration 270 nM)
# Outline: as §1
# [4] = test system: LXRb:RXRa (NR concentration 270 nM, RXRa partner concentration 90 nM)
# Outline: as §1
# [5] = test system: LXRb homodimer (NR concentration 270 nM)
# Outline: as §1
# [6] = test system: PPARa:RXRa (NR concentration 270 nM, RXRa partner concentration 90 nM)
# Outline: as §1
# [7] = test system: PPARg:RXRa (NR concentration 180 nM, RXRa partner concentration 90 nM)
# Outline: as §1
# [8] = test system: PPARg:RXRa 270nM:90nM, anti-RXR (NR concentration 270 nM, RXRa partner concentration 90 nM)
# Outline: as §1
# [9] = test system: PPARg:RXRa 30nM:10nM, anti-RXR (NR concentration 30 nM, RXRa partner concentration 10 nM)
# Outline: as §1
# [10] = test system: PPARg:RXRa 90nM:30nM, anti-RXR (NR concentration 90 nM, RXRa partner concentration 30 nM)
# Outline: as §1
# [11] = test system: PPARg:RXRa DBDmut IVT, anti-RXR (DBD mutation: RXRa K156A/R161A, NR concentration 270 nM, RXRa partner concentration 90 nM)
# Outline: as §1
# [12] = test system: PPARg:RXRa IVT, anti-PPARg (NR concentration 270 nM, RXRa partner concentration 90 nM)
# Outline: as §1
# [13] = test system: PPARg DBDmut:RXRa IVT, anti-PPARg (DBD mutation: PPARg1 K132A/R137A, NR concentration 270 nM, RXRa partner concentration 90 nM)
# Outline: as §1
# [14] = test system: PPARg DBDmut IVT, anti-PPARg (DBD mutation: PPARg1 K132A/R137A, NR concentration 270 nM)
# Outline: as §1
# [15] = test system: PPARg homodimer (NR concentration 180 nM)
# Outline: as §1
# [16] = test system: PXR:RXRa (NR concentration 270 nM, RXRa partner concentration 90 nM)
# Outline: as §1
# [17] = test system: PXR homodimer (NR concentration 270 nM)
# Outline: as §1
# [18] = test system: RARa:RXR (NR concentration 270 nM, RXRa partner concentration 90 nM)
# Outline: as §1
# [19] = test system: RARa homodimer (NR concentration 270 nM)
# Outline: as §1
# [20] = test system: RARb:RXRa (NR concentration 270 nM, RXRa partner concentration 90 nM)
# Outline: as §1
Sequence,PBM binding z-score [1],PBM binding z-score [2],PBM binding z-score [3],PBM binding z-score [4],PBM binding z-score [5],PBM binding z-score [6],PBM binding z-score [7],PBM binding z-score [8],PBM binding z-score [9],PBM binding z-score [10],PBM binding z-score [11],PBM binding z-score [12],PBM binding z-score [13],PBM binding z-score [14],PBM binding z-score [15],PBM binding z-score [16],PBM binding z-score [17],PBM binding z-score [18],PBM binding z-score [19],PBM binding z-score [20]
TCTTGTAGATCAATAAAGGTTAAGAAAGTGCGCT,1.03,4.33,0.774,2.36,0.274,2.32,0.49,2.26,2.99,2.82,2.1,1.29,0.661,1.24,1.33,3.04,0.584,2.3,1.6,1.53
TCGAGTTGGTTAGGGGCATTCAGAATGGCGTCGA,0.222,0.121,-0.233,0.793,-0.112,0.575,-0.307,0.595,0.687,0.343,0.816,-0.123,-0.765,-0.477,0.182,1.14,2.82,0.232,0.104,0.514
CGTCCAAGGTCAAAGGTCAGTCAAGAGATGACGG,8.41,6.97,3.05,6.77,1.83,7.07,10.9,8.99,7.83,9.18,3.88,5.75,0.706,-0.299,2.8,7.08,1.81,9.03,1.5,5.97
GCATATAGGTAATACCAGGTGAAAGTCCGATTGT,0.107,2.05,0.172,0.185,-0.363,1.26,1.13,1.19,0.303,0.881,4.03,3.4,0.784,0.508,0.56,0.0811,0.268,1.47,0.331,-0.00831
CGTCCAAGGTCAAAGGCCAGTGAAGAGATGACGG,7.32,5.28,0.422,3.87,0.919,6.01,6.49,6.54,3.55,5.57,3.42,4.02,0.425,0.106,3.37,4.39,0.655,5.25,0.426,5.29
CCTGCTGGGCCACGAAAGGTCATTGATTCAGTGA,3.41,5.49,4.48,4.19,0.0525,4.2,1.59,3.23,0.385,2.27,1.93,2.25,-0.596,-0.339,5.05,5.52,1.38,5.76,2.23,4.05
ATATGTACGTTATCGGGTCATTCAGTTTGCGCAT,2.05,2.01,1.02,2.32,1.03,2.67,1.3,1.35,0.0555,0.972,1.03,2.37,1.71,1.76,1.32,3.32,7.47,3.02,0.585,1.93
AGAACGAGGGCAATGAGTCGATAGCACGGGTGGC,0.187,-0.15,-0.625,-0.448,-0.595,1.03,1.41,0.849,0.0259,0.789,3.4,2.38,-0.0536,-0.236,-0.174,0.0741,0.415,-0.0854,-0.378,1.9
CCTTACGGGTCAAGGTTATAGAACGGGTGGTACG,5.4,3.68,0.401,3,-0.0236,5.1,4.04,4.67,1.87,3.53,1.6,3.22,-0.135,-0.211,1.83,3.27,0.223,4.16,1,4.13
AGAATGAGGTTTAGATCAGGGAAACAGAATACAT,0.0195,-0.0666,-0.0558,-0.395,-0.223,-0.306,0.649,0.00462,0.223,0.354,-0.558,-0.176,0.757,0.896,-0.0172,-0.27,-0.0808,-0.0668,0.721,-0.105
AGAATGAGGTTATACGTAAATCAGGGAAGAAAGT,2.3,1.9,0.21,1.77,0.0752,3.24,2.5,2.79,0.991,2.07,3.33,2.28,0.904,1.57,0.789,1.18,0.834,1.77,0.337,1.59
CCTCGGAGGACAACAGGAGGTCAGAGGTGCCAGA,1.07,1.95,2.19,1.34,-0.628,2.04,1.1,1.57,-0.13,0.94,-0.227,0.737,-1.23,-1.03,1.99,2.36,0.719,2.6,0.638,3
CCAGACAGGTCAGAAGGTAACTCAGCCTCGATTA,2.82,2.29,0.142,1.7,-0.0467,3.15,1.84,2.26,0.435,1.4,1.41,1.15,-0.393,-1.03,2.19,1.21,0.153,2.1,0.911,3.49
CTCGAAAGGTCGGTTGAGGCGAGTATACGGATAA,1.49,1.17,-0.238,0.925,-0.22,2.11,0.256,0.752,-0.191,0.269,-0.316,0.197,0.246,-0.285,0.331,1.17,-0.214,2,-0.443,2.66
GCTCGGAGGACAAGATCAGAGCTTTGTCCGTAGA,-0.699,-0.742,-0.685,-0.96,-0.96,-0.552,-0.773,-0.906,-1.18,-1.04,-0.785,-0.327,-1.13,-1.46,-1.73,-0.776,-0.689,-0.823,-1.48,0.581
GCTTATAGATCAAGGTTAAGAAAGACTAAGCTAA,0.198,0.766,-0.148,0.438,-0.382,1.4,0.991,1.57,0.403,1.13,0.775,0.678,0.643,0.713,0.58,0.457,-0.0715,0.879,0.134,0.997
TCGAGTAGGTTAGGGGCATTCACAATGGCGTCGA,0.495,0.167,-0.286,0.973,-0.112,1.38,1.01,1.84,1.59,1.94,2.39,1.39,-0.325,-0.622,0.582,0.481,0.107,0.506,-0.0724,0.977
CTCGAAAGGTCGGTTGAGGTGAGCATACGGATAA,2.86,1.78,-0.014,1.37,-0.173,2.74,0.697,1.33,0.406,0.609,-0.122,1.01,-0.332,-0.0105,0.799,2.9,-0.0982,2.5,0.0392,3.09
AGAACGAGGGCACGCTGACTTGATAGCAGAGTAG,0.758,0.896,-0.482,0.363,-0.85,2.31,2.29,1.85,0.503,1.18,3.96,4.19,0.288,0.937,-0.0871,0.461,-0.269,0.898,-0.516,2.44
TCTATTCGTTGAAGGGCAACCGACGAGTCCGTTT,0.909,1.05,0.235,1.05,0.752,1.25,0.0836,2.42,3.64,3.2,2,0.764,0.959,0.28,0.703,0.999,0.546,0.933,0.583,1.56
ACTCGGAGGACAAAGGTCCGAGCTACGCCAGTGA,-0.0908,0.0119,-0.328,-0.654,-0.577,0.672,1.66,2.29,0.616,2.38,0.177,0.313,-0.996,-0.635,-0.36,-0.365,-0.238,-0.334,-0.387,1.29
TCTGCTAGGTCAATTGGTCAGCTAACGAGCTGCC,2.99,2.31,-0.37,1.44,0.648,3.04,1.76,2.76,1.64,2.31,3.71,3.87,1.29,0.854,2.37,0.895,-0.774,1.87,-0.436,3.79
GCGACTGGGGCAAAGCAGGCTACCATAAGGTTGG,-0.319,-0.696,-0.699,-0.682,-0.971,0.527,0.941,0.966,-0.413,0.272,4.44,3.34,-0.239,-0.307,-0.349,-0.574,-0.689,-0.126,-1.27,0.579
AGAATGAGGTTATACATAGATCAGGGAAGAAAGT,1.88,2.05,0.223,1.56,0.151,3.07,2.28,1.87,0.974,1.4,2.35,1.91,1.44,1.27,1.21,1.43,0.76,1.9,0.765,1.6
CCTGCTAGGTCAATGGTCAGCTATAGCAGCTCGC,2.7,2.23,0.0531,1.44,0.0202,3.06,4.45,4.91,2.6,4.71,4.67,3.79,-0.186,-0.414,1.14,0.849,-0.745,1.57,-0.658,3.75
ACTATTAGTTGACTTATGGCAACCGATACGACGC,0.061,0.293,0.179,0.682,0.995,0.117,1.04,0.488,0.748,0.352,0.0133,0.165,1.06,1.08,0.983,0.367,0.358,0.397,1.2,0.351
TCTGCTAGGTCAGTTGGTCAGATAACGAGCTGCC,1.05,0.831,-0.457,0.683,0.181,1.36,0.922,1.72,1.53,1.68,2.68,3.15,0.782,0.323,0.482,0.274,-0.646,0.69,-0.432,3.36
GCAACTGGGGCAAAGCAGGTTACCATAAGGTTGG,0.393,0.00585,-0.385,0.511,-0.769,2.06,2.61,2.77,0.156,1.77,5.89,5.52,0.219,-0.357,-0.0265,0.339,-0.607,0.838,-0.392,0.995
